Most compounds without a hit are left out; they make up all but 18% or so of the library.
TDP1 cell noCPT: qHTS for Inhibitors of human tyrosyl-DNA phosphodiesterase 1 (TDP1): qHTS in cells in absence of CPT; DT40 Tdp1-/- hTDP1 cells, no CPT, ATP luminescence, 48 h; 15% of 420,000 active; Potency, µM (series often up to 46.2 µM), for inactives: top-dose activity change, negative = growth inhibition, usual class: inhibitors; note: nearly all actives have a fitted effect of over 55% in size
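Stably hTDP1-transfected Tdp1-null chicken DT40 cells were treated with library compounds minus camptothecin and grown for at least 48 hr at 37 °C, after which cellular ATP was quantified by luminescence.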
TDP1 block: qHTS Assay for Inhibitors of Tyrosyl-DNA Phosphodiesterase (TDP1). Tyrosyl-DNA phosphodiesterase 1 (Homo sapiens), Q9NUW8. recombinant TDP1, AlphaScreen DNA substrate cleavage. Potency, µM (highest dose often 130 µM), for inactives: at the highest dose activity change, negative = inhibition, actives largely listed as inhibitors. 0.28% of 350,000 active. AID 485290, 2010; note: nearly all actives have a fitted effect of over 40% in size
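E. coli-derived human Tdp1, 1 nM final. Cpd preinc 15 min RT; substrate 15 nM final, 5 min RT; AS bead mix 10 ug/ml final, 10 min RT. Signal loss = tyrosine-FITC cleavage. No-enzyme wells = max signal.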
GCN5L2 inh: qHTS Assay for Inhibitors of GCN5L2; Histone acetyltransferase KAT2A (Homo sapiens), Q92830; GCN5L2 HAT assay, ThioGlo1 CoA-SH fluorescence; Potency, µM (highest dose often 58.9 µM), without a hit: at the highest dose activity change, negative = inhibition, hits mostly inhibitors; 0.21% of 390,000 active; AID 504327, 2011
Target sequence (Q92830 whole entry, looked up): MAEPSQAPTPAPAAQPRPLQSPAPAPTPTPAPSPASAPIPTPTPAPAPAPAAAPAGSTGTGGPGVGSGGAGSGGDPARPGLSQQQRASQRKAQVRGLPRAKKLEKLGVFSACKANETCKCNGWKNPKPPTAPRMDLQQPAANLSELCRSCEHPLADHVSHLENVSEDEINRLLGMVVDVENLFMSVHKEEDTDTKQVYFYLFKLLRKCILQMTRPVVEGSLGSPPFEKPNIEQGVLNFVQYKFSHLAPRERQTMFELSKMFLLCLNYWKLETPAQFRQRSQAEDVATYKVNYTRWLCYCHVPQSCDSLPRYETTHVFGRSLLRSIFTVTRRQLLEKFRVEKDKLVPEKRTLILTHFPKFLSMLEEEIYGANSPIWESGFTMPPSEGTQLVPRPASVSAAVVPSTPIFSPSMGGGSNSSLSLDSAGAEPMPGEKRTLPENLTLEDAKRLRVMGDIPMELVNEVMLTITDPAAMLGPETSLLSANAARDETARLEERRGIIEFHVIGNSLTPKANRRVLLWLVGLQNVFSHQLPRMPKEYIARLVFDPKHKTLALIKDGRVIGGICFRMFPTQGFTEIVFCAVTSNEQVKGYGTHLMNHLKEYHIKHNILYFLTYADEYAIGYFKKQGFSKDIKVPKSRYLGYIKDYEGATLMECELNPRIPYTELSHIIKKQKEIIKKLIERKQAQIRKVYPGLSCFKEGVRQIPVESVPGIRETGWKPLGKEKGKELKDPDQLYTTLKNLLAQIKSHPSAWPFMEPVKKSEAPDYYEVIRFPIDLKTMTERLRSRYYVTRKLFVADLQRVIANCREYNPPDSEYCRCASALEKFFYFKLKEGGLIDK
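Free CoA generated was detected with ThioGlo1 (50uM) fluorescence at Ex340nm/Em540nm, read immediately and after 20 min at room temperature. Enzyme, 20 nM in HEPES pH 7.5 buffer, saw compounds 15 min before adding 75uM H3(1-25) peptide and 70uM acetyl-CoA.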
TDP1 cell CPT: qHTS for Inhibitors of human tyrosyl-DNA phosphodiesterase 1 (TDP1): qHTS in cells in presence of CPT; AID 686979, 2013; chicken DT40 Tdp1-/-;hTDP1 cells + 20 nM CPT, ATP luminescence, 48 h; 12% of 420,000 active; Potency, µM (top dose mostly 46.2 µM), inactives show at the highest dose activity change, negative = growth inhibition, hits mostly inhibitors; note: nearly all actives have a fitted effect of over 55% in size
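Chicken DT40 Tdp1-/- cells stably complemented with human TDP1 were seeded at 400 cells/well in medium containing 20 nM camptothecin, exposed to pin-transferred compounds, and grown at 37 °C for at least 48 hr. Viability was read as ATP luminescence.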
VDR inh: Inhibitors of the vitamin D receptor (VDR): qHTS. Vitamin D3 receptor (Homo sapiens), P11473. VDR-SRC2-3 peptide fluorescence polarization, 2 h. Potency, µM, for inactives: max response, negative = inhibition, actives largely listed as inhibitors. 0.93% of 400,000 active. AID 504847, 2011
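FP read-out; VDR + SRC2-3 coactivator peptide; 23 nl compound by pintool; 2 h RT incubation; reagents held at 4 deg C, protected from light.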
PLK1 PBD block: qHTS for Inhibitors of PLK1-PDB (polo-like kinase 1 - polo-box domain): Primary Screen; Serine/threonine-protein kinase PLK1 (Homo sapiens), P53350; Plk1 PBD binding of FITC phosphopeptide, fluorescence polarization; Potency, µM, without a hit: max response, negative = inhibition, hits mostly inhibitors; 2.8% of 360,000 active; AID 720504, 2013; note: series mostly up to about 57 µM; nearly all actives have a fitted effect of over 65% in size
Active calls of the source: *; ? = inconclusive; · = no result shown; ! = not confirmed by another sample; [ ] = another dose, or the depositor's remark. Calls come from the whole dose curve; as a rule, active = well fitted curve in the direction sought with a large enough effect; inconclusive = small, poorly fitted or top-dose-only effect, or another doubt; inactive = no such curve, though single readings can be large; an effect the other way counts as inactive or inconclusive. % is set by controls: 0 for no effect and ±100 for the full control effect; potency is the fitted concentration of half-maximal effect.

SMILES | TDP1 cell noCPT | TDP1 block | GCN5L2 inh | TDP1 cell CPT | VDR inh | PLK1 PBD block
O=c1[nH]c2ccccc2n1C1CCN(C(c2nnnn2Cc2ccccc2)C2CC2)CC1 (stereo not given) | 21µM* | · | · | 16µM* | · | -7%
CC(C)C(Br)C(=O)NC(N)=O (stereo not given) | 2% | -6% | -15% | 12% | 1% | ·
O=C1NC(=O)N(CCc2ccc(F)cc2)C(=O)/C1=C\C=C\c1ccccc1 | 3.7µM* | 2% | -1% | 2.3µM* | ? | ?
OCCOCC#CCN1CCOCC1 | -4% | -5% | -1% | 9% | 5% | -9%
COC(=O)C1=C(c2ccc(OC(F)(F)F)cc2)C[C@@H]2CC[C@H]1N2C(=O)N1CCCCC1 | 2.1µM* | -3% | -10% | 2.6µM* | 4% | -15%
CCOP(=O)(OCC)c1nc(-c2ccc(F)cc2)oc1NCc1ccccc1 | -52% | 3% | -6% | ? | -21% | -16%
CC(=O)OC[C@H](N)C(=O)c1ccccc1 | · | 6% | 7% | · | · | ·
CN1CCN(c2oc(-c3ccc(COc4ccccc4)o3)nc2C#N)CC1 | ? | 5% | -8% | ? | -8% | ·
CN1c2cc(O)c(N=NC(N)=O)cc2CC1S(=O)(=O)O (stereo not given) | ? | · | -21% | 0% | -7% | ·
Cc1cccc(N2C(=O)NC(=O)/C(=C\c3cccn3-c3ccc(Cl)cc3)C2=O)c1 | 21µM* | 0% | -1% | 10µM* | 17% | 0.53µM*
O=C(c1ccc2c(c1)ncn2C1CCCCC1)N1CCC2(CC1)OCCO2 | 4.6µM* | 3% | -7% | 6.5µM* | -6% | -9%
CC(Cc1ccccc1)NCC(=O)Nc1cc(N(C)C)nc2ccccc12 (stereo not given) | ? | · | -7% | ? | 0% | -1%
Cc1[nH]c2ccccc2c1P(=S)(c1ccccc1)c1ccccc1 | · | 0% | · | · | · | ·
CCOC(=O)N1CCCN(/[N+]([O-])=N/Oc2ccc([N+](=O)[O-])cc2[N+](=O)[O-])CC1 | · | 10% | · | · | ? | ·
C=C(C)[C@H]1CN[C@H](C(=O)O)[C@H]1CC(=O)O | 21µM*! | -5%[56.1 µM] | 32µM*! | ? | -1% | 0%
COc1ccccc1CCNC(=O)CCC(=O)N1CC2C[C@@H](C1)Cn1c2cccc1=O | -8% | · | -5% | -6% | -12% | -12%
O=C1Nc2cc(Cl)c(Cl)cc2N2CCNC[C@H]12 | ? | 11% | -13% | -31% | 25µM* | ·
O=C(Cc1ccccc1)c1ccccn1 | ? | · | · | ? | 3% | 1%
COc1ccccc1OCCCn1cc(C(=O)c2ccco2)c2ccccc21 | ? | 0% | ? | 18µM* | 6% | -3%
C[C@H]1[C@@H](OS(=O)(=O)O)C[C@@H]2C[C@H]([C@@H](O)c3cc(=O)[nH]c(=O)[nH]3)NC3=NC[C@H]1N32 | 3.7µM* | · | · | 2.3µM* | -12% | 0%
CCOc1ccc(Nc2c(S(=O)(=O)c3ccc(C)cc3)cnc3ccc(F)cc23)cc1 | ? | -1% | -11% | ? | 3% | ·
CCOP(=S)(OCC)SCSc1ccc(Cl)cc1 | -7% | 3% | 5% | -10% | 5% | ·
COc1ccc(CCNC(=O)CCc2c(C)nc3c(-c4ccc(F)cc4)c(C)nn3c2C)cc1OC | 12µM* | 7% | 4% | 8.2µM* | -4% | ·
COC(=O)C1=C(c2ccc(OC(F)(F)F)cc2)C[C@@H]2CC[C@H]1N2C(=O)NCCOc1ccccc1 | 18µM* | 0% | -13% | 23µM* | -8% | -14%
CCOC(=O)c1c(/N=C/c2c(O)n(-c3ccccc3F)c(=S)[nH]c2=O)sc2c1CCCC2 | ? | ? | -17% | ? | ? | 24µM*
SMILES | TDP1 cell noCPT | TDP1 block | GCN5L2 inh | TDP1 cell CPT | VDR inh | PLK1 PBD block
CCN(CC)CCO[C@H]1CC[C@@]2(C)C(=CC[C@@H]3[C@H]2CC[C@]2(C)C(=O)CC[C@H]32)C1 | 2.4µM* | 9%[56.1 µM] | -10% | 2.4µM* | 1% | ·
COc1ccc(CCNc2nc3c(c(=O)n(C)c(=O)n3C)n2Cc2ccc(F)cc2)cc1OC | 3.3µM* | 0% | 1% | 6.5µM* | -12% | ·
O=C(O)Cn1cc(C=C2C(=O)NC(=O)NC2=O)c2ccccc21 | 24% | · | -17% | 6% | -7% | ?
CCOC(=O)C1OC1(C)c1ccccc1 (stereo not given) | · | 10% | · | · | · | ·
O=C(CN1CCCC1=O)Nc1ccccc1 | 11% | 2% | 0% | -6% | 3% | 4%
Cc1ccc(CN2C(=O)c3ccccc3Sc3ccc(C(=O)N4CCC5(CC4)OCCO5)cc32)cc1 | 23µM* | 10% | -4% | ? | 6% | ·
NC(N)=N/N=C/c1ccc(N2CCOCC2)cc1 | 4.6µM* | 3% | -10% | 4.6µM* | -2% | 2%
COc1ccc(-n2c(-c3ccccc3F)nc3ccccc3c2=O)cc1 | 21µM* | · | · | ? | · | -7%
COc1ccc(-n2c(O)c(C(C)=NCC3CCCO3)c(=O)[nH]c2=O)cc1 (stereo not given) | 6% | 11% | -6% | 3% | 3% | -1%
Nc1cc(SCc2ccc(Cl)cc2Cl)ncn1 | ? | · | · | -7% | -1% | -8%
CCN1C(=O)c2ccccc2Sc2ccc(NC(=O)c3ccc(C)c(F)c3)cc21 | ? | -2% | -1% | ? | 20% | ·
CCn1cc(C(=O)NCCc2ccc(OC)c(OC)c2)c(=O)c2cc(S(=O)(=O)N(C)C3CCCCC3)ccc21 | ? | 2% | -8% | ? | -12% | ·
CCCCCCC(C)(C)c1ccc([C@@H]2C[C@H](O)CC[C@H]2CCCO)c(O)c1 | 18µM* | 11%[56.1 µM] | -20% | 21µM*! | 2% | -10%
